AmpC inh detg: AmpC beta-lactamase inhibition with detergent present; AmpC hydrolysis of nitrocefin, absorbance 480 nm, 0.01% Triton; Potency, µM (series often up to 114 µM), for the others: at the top dose activity change, negative = inhibition, hits mostly inhibitors; 370,000 tested, 0.041% active; AID 485294;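 further: 0% = no-compound wells and -100% = no-enzyme wells; nearly all actives have a fitted effect of over 25% in size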
Target sequence (P00811 whole entry, looked up): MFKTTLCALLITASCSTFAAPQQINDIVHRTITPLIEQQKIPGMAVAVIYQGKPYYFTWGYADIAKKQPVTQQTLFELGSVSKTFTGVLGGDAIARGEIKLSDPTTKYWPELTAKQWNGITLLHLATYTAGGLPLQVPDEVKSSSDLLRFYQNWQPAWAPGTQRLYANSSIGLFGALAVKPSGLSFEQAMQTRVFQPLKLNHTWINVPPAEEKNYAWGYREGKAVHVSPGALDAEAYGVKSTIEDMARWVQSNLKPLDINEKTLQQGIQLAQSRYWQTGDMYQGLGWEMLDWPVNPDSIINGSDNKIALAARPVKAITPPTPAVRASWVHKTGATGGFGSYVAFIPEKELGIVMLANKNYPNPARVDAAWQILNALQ
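AmpC (5.3 nM in the dispensed reagent) in 20 mM phosphate pH 7.0 with 0.01% (detergent screen) or 0.0001% Triton X-100 was preincubated with compounds for 15 min at room temperature. Nitrocefin was then added from an 800 uM solution, and hydrolysis was followed at 480 nm.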
SARS PLpro yeast: SARS-CoV PLP inhibition in yeast. S. cerevisiae expressing SARS-CoV PLpro, growth rescue. Potency, µM (highest dose often 32.9 µM), without a hit: at the top dose activity, positive = growth rescue, usual class: activators. 330,000 tested, 0.19% active. AID 485353; calls by dose curve; further: 0% is about no effect; nearly all actives have a fitted effect of over 55% in size
Sm TGR block: inhibitors of Schistosoma mansoni thioredoxin glutathione reductase | 360,000 tested, 3% active | Q962Y6 | purified TGR, DTNB reduction, TNB absorbance 405 nm | AID 485364 | Potency, µM (top dose mostly 114 µM), for the others: top-dose activity change, negative = inhibition, actives largely listed as inhibitors; further: on the % scale 0 is the no-effect control and ±100 the full control effect; nearly all actives have a fitted effect of over 60% in size
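Kinetic colorimetric format: TGR-catalysed, NADPH-driven DTNB reduction monitored via TNB absorbance. Enzyme dispensed at 20 nM; compound exposure 15 min at room temperature before reaction start.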
Pf growth 48h: P. falciparum growth inhibition at 48 hours (one generation); P. falciparum luciferase growth in erythrocytes, 48 h; 310,000 tested, 5.9% active; Potency, µM (highest dose often 28.7 µM), inactives show top-dose activity change, negative = inhibition, hits mostly inhibitors; further: on the % scale 0 is the no-effect control and ±100 the full control effect
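First compound was added to culture medium, then infected red cells at 0.1% parasitemia and 2% hematocrit (final). After incubation at 37 C under 5% CO2, luciferase detection reagent was dispensed and light output recorded.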
AmpC no deterg: blocks E. coli AmpC beta-lactamase in detergent-free assay; P00811; AmpC nitrocefin hydrolysis, absorbance 480 nm, 0.0001% Triton; Potency, µM (highest dose often 57.1 µM), without a hit: at the highest dose activity change, negative = inhibition, actives largely listed as inhibitors; 330,000 tested, 0.52% active; AID 485341;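 further: plate controls were no compound for no effect and no enzyme for full effect; nearly all actives have a fitted effect of over 20% in size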
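AmpC (5.3 nM in the dispensed reagent) in 20 mM phosphate pH 7.0 with 0.01% (detergent screen) or 0.0001% Triton X-100 was preincubated with compounds for 15 min at room temperature. Nitrocefin was then added from an 800 uM solution, and hydrolysis was followed at 480 nm.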
Pf growth 96h: inhibits malaria parasite growth, 96 h | P. falciparum luciferase reporter growth, 96 h | Potency, µM (highest dose often 28.7 µM), for the others: at the top dose activity change, negative = inhibition, usual class: inhibitors | 320,000 tested, 6.9% active | AID 504834; further: on the % scale 0 is the no-effect control and ±100 the full control effect
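Parasite growth measured via integrated firefly luciferase reporter in P. falciparum. Infected erythrocytes at 2% hematocrit, 0.05% parasitemia final were treated 96 hours at 37 C under 5% CO2, and luminescence was read.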
Starred values were filed as active, the others as inactive; ? = inconclusive; . = no result given; [ ] = remark or other dose. Most compounds without a hit are left out; they make up all but 12% or so of the library. Unless noted, the call rests on the fitted dose curve; in most records, active means well fitted curve in the direction sought with a large enough effect; inconclusive means small, poorly fitted or top-dose-only effect, or another doubt; inactive means no such curve, though single readings can be large; an effect the other way counts as inactive or inconclusive. Potency means the concentration at half of the fitted maximal effect.

SMILES	AmpC inh detg	SARS PLpro yeast	Sm TGR block	Pf growth 48h	AmpC no deterg	Pf growth 96h
CCCN(CCC)Cc1c(C(=O)N/N=C/c2ccncc2)nnn1-c1nonc1N	-13%	11%	10%	7%	44%	5%
Cc1cc(C)c[n+](CC(=O)c2ccc(-c3ccccc3)cc2)c1	-7%	-18%	0%	?	48%	15µM*
Cc1ccc(S(=O)(=O)N2CCOCC2)cc1NC(=O)COC(=O)/C=C/c1ccco1	.	0%	.	.	-10%	.
O=C(CCNC(=O)C1CCN(S(=O)(=O)c2ccc(F)cc2)CC1)NCc1ccc(Cl)cc1	0%	1%	6%	12%	79%	30%
CCOC(=O)c1ccccc1NC(=O)CN(c1cc(C(F)(F)F)ccc1Cl)S(C)(=O)=O	15%	.	16%	.	.	.
O=C(CCC1CCCCC1)Nc1ccccc1O	-1%	-11%	3%	-61%	-16%	.
Cc1ccccc1SCCNC(=O)CCc1ccccc1	-6%	-1%	.	30%	-15%	54%
CSc1ncc(CN2CCc3c([nH]c4ccccc34)C2c2cccc(C)n2)cn1 (stereo not given)	1%	-5%	?	?	79%	?
COc1ccccc1/C=C/C(=O)NCc1cccnc1	5%	0%	-1%	54%	0%[2.29 µM]	-23%
CC(=O)N1CCc2c(sc(NC(=O)C3COc4ccccc4O3)c2C(N)=O)C1 (stereo not given)	-2%	-2%	-35%	2%	98%	12µM*
O=[N+]([O-])c1cccc(/C([O-])=C(/C(=S)Nc2cccc3ccccc23)[n+]2ccccc2)c1	13%	-21%	-25%	9.3µM*	-29%	?
c1cc2c(cc1CN1CCN(C3CCCCCC3)CC1)OCO2	-2%	-2%	-1%	-14%	-8%	7%
Cc1ccc(NS(=O)(=O)c2ccc3nc(-c4ccccc4)[nH]c3c2)cc1Cl	0%	.	-6%	.	.	.
COc1ccc(NC(=O)CN2CCCN(S(=O)(=O)c3ccc(Br)cc3)CC2)c(OC)c1	-5%	.	-2%	.	.	.
CCN(CC)CCn1c(NC(=O)c2ccccc2O)nc2ccccc21	?	-8%	45µM*	-74%	227%	16%
COc1ccc(-n2nc(C(=O)N3CCN(c4cccc(C)c4C)CC3)c3c4ccccc4n(C)c3c2=O)cc1	1%	.	2%	.	.	.
O=C(N/N=C/C(Br)=C/c1ccccc1)NC1CCCCC1	4%	-5%	?	?	-32%[2.29 µM]	?
O=C(CC1C(=O)CCCC1=O)c1ccccc1	-2%	1%	40µM*	14%	-5%	-7%
CCn1cc(CN2CCc3c([nH]c4ccccc34)C2c2cccc(O)c2)c(C)n1 (stereo not given)	9%	0%	-10%	-17%	33%	-1%
CCSc1sccc1C1C(C#N)=C(N)N(c2cccnc2)C2=C1C(=O)CC(C)(C)C2 (stereo not given)	-8%	4%	-20%	?	34%	?
Cc1cnc(C(=O)Nc2ccccc2C(=O)N2CCOCC2)cn1	?	-1%	0%	16%	-9%	3.7µM*
COCCN(C(=O)COC(=O)c1c(-c2ccccc2)noc1C)c1c(N)n(Cc2ccccc2)c(=O)[nH]c1=O	?	-1%	-21%	?	136%	12µM*
Cc1cc(NC(=O)C2CC(c3ccc(F)cc3)=NO2)no1 (stereo not given)	?	4%	0%	.	-12%	5.2µM*
COC(=O)c1cccc(-n2c(CCC(=O)O)ccc2-c2ccc(OC)cc2)c1	20%	.	13µM*	.	.	.
O=C(NC1CC1)C1CCN(S(=O)(=O)c2ccc(Cl)cc2)CC1	-10%	0%	-6%	1.7µM*	0%	7%
SMILES	AmpC inh detg	SARS PLpro yeast	Sm TGR block	Pf growth 48h	AmpC no deterg	Pf growth 96h
Cc1ccc2[nH]c3c(=O)n(CCN4CCOCC4)cnc3c2c1	-14%	2%	-9%	68%	2%	57%
CCn1cc(C(=O)NCCc2ccc(OC)c(OC)c2)c(=O)c2cc(S(=O)(=O)N3CCC(C)CC3)ccc21	2%	.	7%	.	.	.
Cc1nnsc1C(=O)N1CCCC(N2CCN(c3cccc(C(F)(F)F)c3)CC2)C1 (stereo not given)	5%	-2%	-15%	13µM*	154%	?
COc1ccc2cnnc(SCC(=O)Nc3ccccc3)c2c1OC	?	3%	-2%	17%	-30%	56%
Cc1cc(-n2c(C)cc(C(=O)CN3C(=O)NC4(CCCCCC4)C3=O)c2C)no1	?	1%	11%	12µM*	28%	-15%
O=S(=O)(NCCCc1ccccc1)c1ccc(Cl)cc1	-11%	-28%	-1%	6%	-28%	9.3µM*
CCOC(=O)N1CCN(Cc2nnc(-c3ccccc3C)o2)CC1	3%	-2%	7%	19%	28%	0.74µM*
Cc1cccc(CCNC(=O)Cn2ncc3c(=O)oc4ccccc4c32)c1	-5%	.	1%	.	.	.
Clc1nc(-c2cccnc2)nc2scc(-c3ccccc3)c12	0%	-48%	-3%	12µM*	-6%	1µM*
NC1=NC[C@H](c2ccccc2)N1CCCCC1CCCCC1	2%	-4%	8%	?	17%	?
CCCCN1C(=O)c2ccc(C(=O)Nc3c(N)n(CCCC)c(=O)n(C)c3=O)cc2C1=O	?	9%	0%	6%	-5%	5.2µM*
Cc1ccc(NC(=O)Cc2c[nH]c3ccccc23)cc1S(=O)(=O)N1CCCCCC1	-11%	15%	-17%	13µM*	-56%	12µM*
Cc1cn([C@H]2C[C@H](N=[N+]=[N-])[C@H](CO)O2)c(=O)[nH]c1=O	.	.	.	-6%	.	10%
O=C(Nc1nc2c(F)cc(F)cc2s1)C1CCN(C(=O)c2ccc(F)cc2)CC1	-13%	-6%	-19%	91%	-39%	117%
O=c1c(C(c2nnnn2C2CCCCC2)N2CCCCC2)coc2ccc(Cl)cc12 (stereo not given)	-2%	-5%	28µM*	19%	-13%	?
COc1ccc(C)cc1NC(=O)N1CCN(c2cc(-c3noc(C)n3)ccc2C)CC1	-1%	.	2%	.	.	.
Nc1c(C(=O)N/N=C/c2cccnc2)oc2nc(-c3ccco3)cc(-c3ccco3)c12	-5%	0%	13µM*	?	4%	?
